# From PubChem
# Only some compounds are listed: those with a hit (about 10% of all), similar ones and a draw of the others.
# Pf growth 96h = Primary qHTS for delayed death inhibitors of the malarial parasite plastid, 96 hour incubation; P. falciparum luciferase reporter growth, 96 h; Potency, µM (series often up to 28.7 µM), for the others: at the highest dose activity change, negative = inhibition, usual class: inhibitors; 320,000 tested, 6.9% active; AID 504834, 2011; active = well fitted inhibition curve with a large enough effect; inconclusive = small, poorly fitted or top-dose-only effect, or another doubt; inactive = no such curve, though single readings can be large or run the other way; also: % is scaled to controls: 0 for no effect and ±100 for the full control effect
#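 P. falciparum expressing integrated firefly luciferase grown in erythrocytes (2% hematocrit, 0.05% parasitemia final) with compounds for 96 hours at 37 C, 5% CO2. Growth inhibition read as loss of luminescence after adding luciferase detection reagent.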
# SARS PLpro yeast = qHTS of Yeast-based Assay for SARS-CoV PLP | 330,000 tested, 0.19% active | S. cerevisiae expressing SARS-CoV PLpro, growth rescue | Potency, µM (highest dose often 32.9 µM), without a hit: at the highest dose activity, positive = growth rescue, most hits filed as activators | AID 485353, 2010; also: 0% is about no effect; nearly all actives have a fitted effect of over 55% in size
# NS1 function inh = qHTS Assay for Inhibitors of Influenza NS1 Protein Function; Potency, µM (doses to about 46.1 µM), inactives show at the top dose activity, positive = more growth; 270,000 tested, 0.4% active; AID 2326, 2010; also: actives are rising curves; nearly all actives have a fitted effect of over 50% in size
#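 A cell-based growth assay was used: compounds that relieve NS1-induced slow growth of budding yeast raise OD600. Assay medium was yeast nitrogen base with ammonium sulphate and -URA supplement, pH 6.0, with 2% galactose.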
# Pf growth 48h = Primary qHTS for delayed death inhibitors of the malarial parasite plastid, 48 hour incubation. P. falciparum luciferase growth in erythrocytes, 48 h. Potency, µM (highest dose often 28.7 µM), for the others: top-dose activity change, negative = inhibition, usual class: inhibitors. 310,000 tested, 5.9% active; active = well fitted inhibition curve with a large enough effect; inconclusive = small, poorly fitted or top-dose-only effect, or another doubt; inactive = no such curve, though single readings can be large or run the other way; also: % is scaled to controls: 0 for no effect and ±100 for the full control effect
#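 In quantitative HTS format, infected erythrocytes bearing luciferase-reporter parasites were treated for a single generation at 37 C. Luminescence after adding detection reagent served as the growth measure.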
# Numbers without * were called inactive; ? = inconclusive; . = no result given. Unless noted, calls follow the shape of the full dose curve. Potency is read from the fitted curve at half-maximal effect.
SMILES,Pf growth 96h,SARS PLpro yeast,NS1 function inh,Pf growth 48h
CCS(=O)(=O)c1nc(S(=O)(=O)c2ccc(Cl)cc2)c(NCc2ccco2)s1,?,-15.2%,1.4%,?
COc1ccccc1NC(=O)C(C)Sc1nnc2ccccn12 (configuration not stated),6.1%,-5.8%,.,-25.8%
O=C(CNC(=S)N(Cc1ccc(F)cc1)C1CCCCC1)NCCN1CCOCC1,111.6%,-4.3%,.,?
CCCC[n+]1ccn(C2=C([O-])c3ccccc3C(=O)/C2=N\S(=O)(=O)c2ccc(Br)cc2)c1,?,13.2%,14.1%,3.29µM*
C/C(=N\Nc1nccnc1Cl)c1ccc(Cl)c(Cl)c1,-25.4%,-3.2%,-13.7%,0.5%
CC(C)N(CCn1c(=S)[nH]c2ccccc2c1=O)C(C)C,2.94µM*,2.0%,1.1%,.
COC(=O)Cn1c(N)[n+](Cc2ccccc2)c2ccccc21,58.2%,-1.0%,.,13.4%
COCc1cc(N2CCCC2)nc(-c2ccccc2)n1,-6.3%,0.5%,.,-10.8%
Clc1ccccc1-c1nnc2sc(CCc3ccccc3)nn12,.,?,-86.7%,13.1µM*
CCCCn1cc(C(=O)c2cc(Br)ccc2O)cc(C#N)c1=O,2.08µM*,-16.2%,8.2%,1.65µM*
CCN=C1SC(CC(=O)Nc2ccc(C(F)(F)F)cc2)C(=O)N1CC (configuration not stated),54.5%,-3.6%,9.6%,2.62µM*
O=C(CSC1=NS(=O)(=O)c2cc(F)ccc2N1)NCc1ccc(F)cc1,-12.4%,-0.1%,.,?
CN(C)S(=O)(=O)c1ccc(NC(=O)CSc2nnc(-c3ccco3)n2N)cc1,.,3.1%,.,.
COc1ccc2[nH]cc(CCn3ccc(=O)c(C)c3C)c2c1,?,0.6%,-6.1%,?
O=C(NCCCc1ccccc1)N1CCOCC1,2.0%,-0.7%,2.1%,12.6%
COc1cc2c(cc1OC)/C(=C/C#N)NC(C)(C)C2,?,-8.0%,15.2%,9.28µM*
COc1ccccc1N1CCN(S(=O)(=O)c2cc(C(F)(F)F)cc(C(F)(F)F)c2)CC1,6.57µM*,0.3%,4.4%,6.57µM*
CCN(CC)C(=O)c1ccc(NC(=O)c2ccc(-c3nn(C)c(=O)c4ccccc34)cc2)cc1,10.4µM*,1.3%,-0.5%,8.7%
CCOC(=O)C1=C(CS(=O)(=O)c2ccccc2)NC(=O)NC1c1cc(OC)c(O)c(OC)c1 (configuration not stated),2.62µM*,5.5%,-2.7%,16.7%
CCCc1cc(=O)oc2c3c(cc(OCC(=O)NCC4CCC(C(=O)O)CC4)c12)OC(C)(C)CC3 (configuration not stated),1.31µM*,6.7%,9.5%,?
CC(C)C(NC=C1C(=O)OC(C)(C)OC1=O)C(=O)O (configuration not stated),.,1.9%,2.2%,18.8%
Cc1ccc(S(C)(=O)=O)cc1C(=O)Nc1ccc(S(=O)(=O)Nc2nccs2)cc1,?,22.9%,.,-18.5%
CC1=NNC(=O)/C1=C\c1cn(-c2ccccc2)nc1-c1cccs1,8.28µM*,-66.5%,7.5%,?
COC(=O)c1ccc(C(=O)NC2CCCc3c2cnn3-c2cc(F)cc(F)c2)nc1 (configuration not stated),3.4%,1.2%,-2.1%,31.6%
Cc1ccc(NC(=O)/C(=C/c2cccc([N+](=O)[O-])c2)NC(=O)C2CCCCC2)cc1,.,-2.2%,0.8%,?
SMILES,Pf growth 96h,SARS PLpro yeast,NS1 function inh,Pf growth 48h
O=C(Cn1cnc(S(=O)(=O)N2CCOCC2)c1)Nc1ccc(OC(F)(F)F)cc1,?,-0.7%,-3.1%,8.4%
CCOC(=O)C1=CCC2c3c(c4ccccc4n3C)C(=O)C1N2C(=O)OC(C)(C)C (configuration not stated),?,-8.7%,.,8.28µM*
Cc1cc(Nc2ccc(Br)c(C)c2)n2nc(C)nc2n1,10.4µM*,-0.8%,-72.7%,0.262µM*
Cc1c(C(=O)Nc2ccc(S(=O)(=O)Nc3ncccn3)cc2)oc2ccc(F)cc12,-0.3%,4.7%,2.0%,-13.5%
C/C(=N\NC(=O)c1c[nH]c2ccccc12)c1ccc2c(c1)OCO2,5.86µM*,0.0%,.,?
COc1ccc(CN2CCNC(=O)C2CC(=O)NCC2CCOCC2)c(F)c1 (configuration not stated),10.4µM*,-4.0%,-0.2%,5.9%
CCc1cc(=O)oc2c3c(cc(OCC(=O)NCc4ccccn4)c12)OC(C)(C)CC3,?,-9.2%,-38.9%,?
CC1(C)CCCN(Cc2c(O)ccc3c(=O)c(-c4nc5ccccc5s4)c(N)oc23)C1,?,-0.7%,-9.7%,?
Cc1cc(Br)ccc1OCCCCN1CCC(C)CC1,-21.4%,-23.0%,-0.6%,14.7µM*
O=[N+]([O-])c1nn(-c2ccc3c(c2)OCCO3)n(O)c1=NC1CCCCC1,?,3.0%,-51.7%,.
Cc1cccc(N(C(=O)c2nsc(Cl)c2Cl)C(C(=O)NC2CCCC2)c2ccc(O)cc2)c1C (configuration not stated),?,2.9%,?,7.38µM*
CCCCNC(=O)Cn1c(=O)c2c(ncn2CC)n(Cc2ccccc2)c1=O,13.1µM*,-1.1%,9.4%,-2.4%
NC(=O)c1ccc(NC(=O)CSc2nc3ccccc3c(=O)n2CCCN2CCOCC2)cc1,-28.2%,0.8%,.,-27.0%
O=C(Nc1ccncc1)C1CCN(S(=O)(=O)c2c(Cl)cccc2Cl)CC1,?,-5.0%,.,-24.2%
Cc1ccc(-c2ccc(C(=O)NCc3ccccc3)o2)c2ccccc12,10.4µM*,-12.3%,-5.0%,?
O=c1cc(CO)oc(C(Nc2ccccn2)c2ccc(F)cc2)c1O (configuration not stated),25.7%,-0.8%,22.8%,7.6%
CC(=O)Nc1ccc(S(=O)(=O)N2CCN=C2SCc2ccccc2C)cc1,-19.7%,-6.3%,14.9%,-23.9%
Cc1ccc(-n2nnnc2SCC(=O)Nc2ccccc2N2CCCCC2)cc1C,?,8.8%,-31.0%,2.33µM*
CN(C)S(=O)(=O)c1ccc(Cl)c(NC(=O)CN2CCc3ccccc3C2)c1,-61.2%,-0.1%,-7.5%,-56.7%
COc1ccc(C(=O)NCc2nnc(SCC(=O)N3CCCC3)o2)cc1,-20.9%,-0.8%,6.8%,18.7%
O=C(NCCO)c1cc2c([nH]c3ccccc32)c(-c2ccc(F)cc2)n1,14.7µM*,1.6%,5.3%,?
COC(=O)c1cc(O)cc(OC)c1Oc1cc(C)cc(O)c1C(=O)O,-3.9%,-7.1%,0.4%,2.62µM*
CCOc1ccc(CNC(=O)C2Cc3cc(S(=O)(=O)N4CCCCC4)ccc3N2C(C)=O)cc1 (configuration not stated),10.4µM*,-0.6%,18.2%,-20.1%
